From PubChem BioAssay
a7 integrin act = activates integrin-mediated alleviation for muscular dystrophy; alpha7betagal myoblasts, beta-gal FDG fluorescence, 48 h; Potency, µM (titrated, usually from 38.3 µM), without a hit: at the top dose activation, actives largely listed as activators; 350,000 compounds, 0.064% hits; AID 624291;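 note: potency is the fitted concentration of half-maximal effect; 100% = response of the positive control SU9516; nearly all actives have a fitted effect of over 60% in size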
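alpha7betagal+/- myoblasts (passage 13, 250/well) treated 48 h at 37C with compounds at 1:260 dilution of DMSO stock. Lysed, then beta-galactosidase activity read as FDG fluorescence (ex 480/em 540) after 30 min, with pre-read for autofluorescence.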
Gal4-VP16 FLuc = Gal4-VP16 reporter inhibition counter-screen | 310,000 compounds, 3.5% hits | Potency, µM (series often up to 53.6 µM), for the others: at the top dose activity, negative = inhibition, most hits filed as inhibitors | Drosophila S2 Gal4-VP16 UAS-luciferase, luminescence, 20 h;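 note: Gal4-VP16 expression switched on by copper sulfate through the metallothionein promoter; potency is the fitted concentration of half-maximal effect; % is set by controls: 0 for no effect and ±100 for the full control effect; nearly all actives have a fitted effect of over 50% in size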
Giardia killer = Giardia lamblia killing; Giardia lamblia trophozoite viability; activity change, % at 7.66 µM, hits read low; 340,000 compounds, 0.15% hits; AID 540267; in the data active = activity change below about -80%; inconclusive = between about -30% and that limit;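 note: parasites exposed to compound for two days anaerobically before the ATP read; % is set by controls: 0 for no effect and ±100 for the full control effect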
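Giardia lamblia trophozoites (100 cells/well) were incubated with compounds for 48 h at 37 deg C under anaerobic conditions. Viability was read as ATP content by one-step luminescence after 15-30 min at room temperature.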
ERG Ets-DNA blk = ERG Ets/DNA interaction inhibition; AID 624246; fluorescence polarization, His-ERG Ets domain / labelled DNA; P11308; Potency, µM (highest dose often 76.9 µM), without a hit: top-dose FP activity, negative = inhibition, usual class: inhibitors; 370,000 compounds, 0.028% hits; active = well fitted inhibition curve with a large enough effect in the polarisation, with a control signal flat; inconclusive = small, poorly fitted or top-dose-only effect, or effect the other way, or a change in a side signal; inactive = no such curve, though single readings can be large or run the other way; the % refers to the polarisation;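 note: polarization taken with two DNA probes labelled with fluorescein and Texas red; potency is the fitted concentration of half-maximal effect; % of control where 0% means no effect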
Target sequence (P11308 whole entry, looked up, the tested form may be a part): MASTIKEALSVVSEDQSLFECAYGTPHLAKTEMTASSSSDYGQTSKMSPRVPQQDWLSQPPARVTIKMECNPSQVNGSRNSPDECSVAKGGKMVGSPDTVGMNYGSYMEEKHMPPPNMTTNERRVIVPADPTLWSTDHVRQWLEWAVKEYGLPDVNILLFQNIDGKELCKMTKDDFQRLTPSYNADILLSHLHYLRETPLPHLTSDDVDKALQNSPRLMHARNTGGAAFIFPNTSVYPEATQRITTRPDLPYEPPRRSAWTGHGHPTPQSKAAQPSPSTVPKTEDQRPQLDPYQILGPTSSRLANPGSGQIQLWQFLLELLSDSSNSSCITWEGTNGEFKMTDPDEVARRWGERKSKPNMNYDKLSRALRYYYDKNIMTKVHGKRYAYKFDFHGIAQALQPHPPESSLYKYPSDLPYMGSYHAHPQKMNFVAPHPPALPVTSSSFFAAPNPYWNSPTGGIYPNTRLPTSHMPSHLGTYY
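His-tagged ERG Ets domain (1 uM in the protein solution; 300mM KCl, 50mM Tris-HCl, 1mM EDTA, 1mM DTT, pH 7.5) received compound, then a probe mix of 5 nM fluorescein-DNA and 100nM Texas-615-DNA. Fluorescence polarization was read for both dyes.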
RORgamma inh = inhibitors of mouse ROR gamma transcriptional activity; P51450; Drosophila S2 Gal4-RORgamma UAS-luciferase reporter, 20 h; Potency, µM (titrated, usually from 53.6 µM), for the others: at the top dose activity change, negative = inhibition, most hits filed as inhibitors; 310,000 compounds, 5.4% hits; AID 2551; note: potency is the fitted concentration of half-maximal effect; % is set by controls: 0 for no effect and ±100 for the full control effect; nearly all actives have a fitted effect of over 60% in size
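Luciferase reporter read in Schneider cells carrying Gal4-RORγ (mouse) and UAS-Photinus luciferase; cells given compound 1 h before 700 uM copper sulfate induction, then incubated 20 h at ambient temperature.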
* marks the source's active call; other numbers are inactive results; ? = inconclusive; . = no result shown; [ ] = remark or other dose. The full list was thinned out, with hits kept by preference. Unless noted, calls come from the whole dose curve; as a rule, active = well fitted curve in the direction sought with a large enough effect; inconclusive = small, poorly fitted or top-dose-only effect, or another doubt; inactive = no such curve, though single readings can be large; an effect the other way counts as inactive or inconclusive.

SMILES	a7 integrin act	Gal4-VP16 FLuc	Giardia killer	ERG Ets-DNA blk	RORgamma inh
CC(C)(C)c1cc(Cc2ccccc2)[nH]n1	3.2%[7.66 µM]	-1.4%	-0.3	3.3%	17.8µM*
CC(C)(C)c1ccc(OCC(=O)N2CCN(c3ncccn3)CC2)cc1	-24.0%	1.5%	-4.8	-2.2%	9.9%
COCCNC(=S)N/N=C(\C)c1ccc(OC(F)F)cc1	28.4%	7.94µM*	-22.6	3.6%	2.24µM*
O=C(Nc1cccc(Cl)c1Cl)c1cc(S(=O)(=O)NCCc2ccccc2)ccc1F	-18.5%	3.9%	13.7	-3.4%	5.01µM*
Cc1[nH]n(C(N)=S)c(=O)c1N=Nc1cc(-c2ccc(Br)cc2)[nH]n1	10.8%	-9.2%	-4.2	0.7%	1.58µM*
COc1ccc(-c2nc3ccc(C(=O)NCc4ccccc4)cc3nc2-c2ccc(OC)cc2)cc1	.	.	.	-8.3%	.
Cc1cccc(OCCCn2c(=O)sc3ccccc32)c1	22.2%	-24.2%	11.3	0.2%	8.91µM*
Cc1ccc(C(=O)NC(=S)N2CCN(c3cc(C)ccc3C)CC2)cc1	-34.9%	1µM*	-6.6	5.7%	1µM*
Nn1c(SCC(=O)Nc2ccccc2Oc2ccccc2)nnc1C1CC1	-28.1%	.	-12.4	3.9%	.
CCN1CCN(C(=O)c2cc(COc3ccc4ncccc4c3)on2)CC1	-31.2%	?	11.3	7.7%	-43.9%
O=C(CCc1cn(Cc2ccc(F)cc2)c2ccccc12)N1CCOCC1	?	?	-13.5	-1.4%	11.4%
Cc1cccc(C)c1NC(=S)NC(=O)c1ccc(Br)o1	-30.5%	?	9.9	4.3%	3.16µM*
Cc1ccc(N)c(Cl)c1	.	18.8%	.	.	14.9%
O=C(CNC(=O)c1ccncc1)N/N=C/c1cc(Br)ccc1O	-3.8%	-5.6%	-21.5	-0.2%	-6.6%[10 µM]
CC1=C(C(=O)Nc2cccnc2)C(c2ccc(Cl)cc2)n2nc(SCc3ccccc3)nc2N1 (centres undefined)	.	.	.	-2.4%	.
COc1ccc(/C(C)=N/Nc2cccc(C(=O)O)c2)cc1OC	18.2%	-23.2%	-5.2	-0.7%	-2.6%
COC(=O)c1sc(N)c(C(=O)OC)c1COC(=O)c1c(C)noc1C	-44.3%	-9.2%	2.6	-3.1%	-8.8%
Cc1cc(C)c(N)cc1C	.	6.3%	-15.9	13.1%	-26.5%
CN1C2CCC1CC(NC(=O)c1cc(Cl)cc3[nH]cnc13)C2 (centres undefined)	-35.2%	3.3%	-2.3	-5.6%	-6.2%[1.91 µM]
C/C(=N\NC(=S)NCc1ccccc1)c1ccccc1	-17.6%	3.55µM*	20.4	10.7%	3.55µM*
Cc1nn(-c2ccccc2)c(N2CCCC2)c1/C=N/NC(=S)Nc1cc(C(F)(F)F)ccc1Cl	8.6%	2.82µM*	-9.6	-4.3%	1.78µM*
O=C(NNC(=O)c1cccnc1SCc1cccc([N+](=O)[O-])c1)c1ccccn1	4.5%	5.01µM*	?	-8.9%	3.55µM*
O=C(Nc1nnc(-c2ccc(Cl)cc2)o1)c1ccc(N2C(=O)CCC2=O)cc1	-4.6%	2.82µM*	-4.8	-4.2%	1.12µM*
NC(=S)c1ncc(C(F)(F)F)cc1Cl	7.3%	0.5%	1.1	-2.6%	-35.6%
COc1ccccc1C1CCN(Cc2ccc(C)cc2)CC1	-48.3%	-6.9%	-1.1	31.6µM*	-12.8%
SMILES	a7 integrin act	Gal4-VP16 FLuc	Giardia killer	ERG Ets-DNA blk	RORgamma inh
c1ccc(COc2cccc(CNCc3ccccn3)c2)cc1	33.2%	-18.7%	-4.9	-12.6%	11.2µM*
CCCN(C(=O)CSc1nnc(-c2ccc3c(c2)OCO3)o1)C1CCS(=O)(=O)C1 (centres undefined)	6.1%	.	.	.	.
Cc1ccc(NC(=S)NCc2ccc(Cl)cc2)c(C)c1	?	4.47µM*	2.0	-2.9%	4.47µM*
COc1ccccc1NC(=O)/C(C#N)=C/c1ccncc1	?	2.51µM*	7.3	4.4%	?
CC1=CN2C(=N)/C(=C/c3cn(CCCOc4ccccc4C)c4ccccc34)C(=O)N=C2S1	-7.6%	?	-13.0	2.4%	?
COc1ccc(C/C(O)=C(\C#N)c2nc3ccccc3[nH]2)cc1OC	-8.3%	-20.3%	2.6	-15.3%	11.2µM*
CCOC(=O)N(O)c1ccc(C=Cc2ccccc2)cc1	-16.1%	.	-0.3	47.1%	.
